CF NFkB block: blocks PAF-induced NF-kB reporter in cystic fibrosis cells. KKLEB NF-kB-GFP reporter, GFP fluorescence overnight. inhibition, % at 5 µM. hit rate 0.86% among 360,000. AID 588850;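 active = at least 50% inhibition at 5 µM, scaled per plate between neutral and stimulator controls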;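 also: PAF is a Pseudomonas aeruginosa culture filtrate used as stimulus; plate controls were PAF-stimulated DMSO wells for no effect and unstimulated DMSO wells for full effect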
KKLEB cytotox: CF airway cell cytotoxicity counter-screen. KKLEB CF airway cells viability, ATPlite luminescence, overnight; stronger effect = lower value; cells stimulated with P. aeruginosa culture filtrate. activity change (cytotoxicity), % at 5 µM. hit rate 0.36% among 360,000;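 active = corrected activity change at or below -50% at 5 µM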
TROY NFkB inh: inhibitors of TROY-dependent NF-kB signaling | Q293 LMP1-TROYcd NF-kB luciferase reporter, 4 h | hit rate 0.98% among 360,000 | inhibition, % at 10 µM | AID 1347056;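 active = compounds whose plate-normalised and pattern-corrected inhibition of the luciferase reporter signal at the single screening dose is 50% or more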
HIF-2a inh: inhibitors of HIF-2a | 786-0 RCC cells HIF-2a reporter, luciferase luminescence, overnight | inhibition, % at 18.8 µM | hit rate 0.72% among 360,000 | AID 624352;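 active = inhibition of the luminescence signal of 40% or more relative to plate controls, in a single-dose primary screen at 18.75 µM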
Peg3 promoter: inhibitors of Peg3 promoter; HeLa PEG-Prom luciferase reporter, luminescence, overnight; inhibition, % at 20 µM; hit rate 1.7% among 360,000;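 active = inhibition of at least 50% at 20 µM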
TWEAK-Fn14 inh: TWEAK-Fn14 signaling inhibition; inhibition, % at 10 µM; AID 1159606; hit rate 2% among 360,000; TWEAK-stimulated Fn14 reporter cells, luciferase luminescence, 8 h; in the data active = inhibition above about 50%
* marks the source's active call; other numbers are inactive results. Only some compounds are listed: those with a hit (about 4% of all), similar ones and a draw of the others.

SMILES	CF NFkB block	KKLEB cytotox	TROY NFkB inh	HIF-2a inh	Peg3 promoter	TWEAK-Fn14 inh
C=C(C)COc1ccc(-c2n[nH]c(C)c2-c2ccc(OC)cc2)c(O)c1	-11	-15	-10	19	80*	2
O=C(CSc1nncs1)Nc1ccc(N2CCCCC2)cc1	5	5	-17	-188	-138	-14
COc1ccc(C(=O)/C=C/Nc2ccccn2)c(OC)c1	8	-1	-76	-242	-255	-4
N#C/C(=C\C=C\c1ccccc1)C(=O)NCc1ccco1	-18	-2	10	-2	53*	-4
N=c1n(CC(=O)c2ccc([N+](=O)[O-])cc2)c2ccccc2n1Cc1ccccc1Cl	5	-9	9	9	85*	33
COc1ccc(C(=O)Cn2c(C)nc([N+](=O)[O-])c2Br)cc1	33	-12	16	21	26	50*
O=[N+]([O-])c1cccc(OCCCN2CCC(Cc3ccccc3)CC2)c1	12	1	-6	-3	28	-6
COC(=O)c1c(C)[nH]c(C(=O)/C=C/c2ccccc2Cl)c1C	-11	14	-19	-353	-173	90*
COc1nc(Nc2nc3ccccc3c(=O)[nH]2)nc2ccc(C)cc12	48	0	2	-41	98*	55*
CCC(C)c1ccccc1NC(=O)COC(=O)c1ccc2[nH]c3c(c2c1)CCCC3 (stereo not given)	13	-3	56*	-59	31	98*
COCC(=O)O[C@]1(CCN(C)CCCc2nc3ccccc3[nH]2)CCc2cc(F)ccc2[C@@H]1C(C)C	9	-13	-9	6	90*	0
COc1ccc(/C=C(\CC(=O)O)c2nc3ccccc3o2)cc1	1	-29	39	-180	-129	46
Cc1ccc(NC(=O)c2c3c(nc4ccccc24)CCC3)cc1S(=O)(=O)N(C)C	9	-2	48	21	21	71*
O=C(N/N=C/c1ccc2c(c1)OCO2)c1ccccn1	2	-23	39	-9	-13	76*
CN(C)c1ccc(CNn2cnnc2SCc2ccc(F)cc2)cc1	-6	-6	-20	-65	-16	-18
COc1cc(C(=O)NCC(=O)NCCN2C(=O)S/C(=C\c3ccccc3Cl)C2=O)cc(OC)c1OC	-19	-3	-70	-46	-41	-40
COc1ccc(/C=C2/CSC/C(=C/c3ccc(OC)c(OC)c3)C2=O)cc1OC	93*	-92*	15	92*	100*	92*
CC1CCN(S(=O)(=O)CCNC(=O)c2ccc(F)cc2)CC1	9	-7	9	9	4	-14
COc1ccc(-n2c(C)cc(/C=C3/SC(=S)N(C)C3=O)c2C)cc1	-18	6	52*	-121	-254	70*
COc1cccc(C2N(c3ccccn3)C(=O)C3CCCN32)c1OC (stereo not given)	1	10	-12	10	-2	2
Cc1cccc(NC(=O)c2cccc(NC(=O)c3ccco3)c2)c1	9	-20	-40	-50	-38	-15
COc1cc(C(=O)NC(=S)N(CCc2ccccc2)CCc2ccccc2)cc(OC)c1OC	14	-13	70*	29	44	38
CCOc1ccc(OCCC(=O)N2CCc3cc(OC)c(OC)cc3C2)cc1	3	4	3	16	17	13
S=c1nc2ccccc2c2nc(-c3ccccc3)[nH]n12	-9	-16	-78	-121	-74	2
O=C(CCCN1C(=O)/C(=C/c2ccccc2Cl)SC1=S)N1CCCC1	5	-11	11	59*	35	58*
SMILES	CF NFkB block	KKLEB cytotox	TROY NFkB inh	HIF-2a inh	Peg3 promoter	TWEAK-Fn14 inh
CC(=O)Nc1cccc(NC(=O)CSc2ncc(-c3ccc(Cl)cc3)n2Cc2ccco2)c1	-1	-10	61*	17	35	81*
CC(=O)OCC(=O)C1(O)CCC2C3CC(C)C4=CC(=O)C=CC4(C)C3=CCC21C (stereo not given)	45	5	11	21	-1	4
CCc1ccc(C(=O)COC(=O)c2n[nH]c3ccccc23)cc1	5	-14	12	-61	-144	62*
O=C(Nc1ccc(C(=O)NCc2ccc(F)cc2)cc1)C1=CSCCO1	5	1	-57	-82	-138	-34
COc1cc2c(cc1OC)C(c1ccc(-c3ccc(Cl)cc3Cl)o1)=NCC2	6	-31	35	-4	45	50*
CC(=O)Nc1ccc(/C(C)=N/Nc2nc(Nc3ccccc3)nc(N3CCOCC3)n2)cc1	-5	-9	6	-11	-12	-18
O=c1cc(CN2CCN(c3ccccc3F)CC2)c2cc(O)c(-c3ccccc3)cc2o1	11	0	-2	0	12	-32
Cc1nn(Cc2ccc(Cl)cc2)c(C)c1NC(=O)CSc1n[nH]c(C)c1[N+](=O)[O-]	4	1	10	24	19	-2
COC(=O)[C@]1(Cc2ccccc2)N[C@H](CN(C)C(=O)Nc2ccc(C(F)(F)F)cc2)[C@@H]2C(=O)N(C)C(=O)[C@@H]21	-1	5	-1	17	-1	20
NC(=O)c1cc([N+](=O)[O-])ccc1NCc1ccc(F)cc1	2	-24	-55	-156	-100	-2
COc1ccc(N(/N=C2\Sc3ccccc3C2=O)C(C)=O)cc1	6	-9	9	-232	-238	2
O=C(NCc1ccc2c(c1)OCO2)c1ccccc1Cl	2	0	-2	-40	-5	-1
COc1cccc2cc(S(=O)(=O)c3ccccc3)c(=Nc3ccc4c(c3)OCCO4)oc12	18	-11	17	13	3	78*
Cc1sc2ncnc(NCC3COc4ccccc4O3)c2c1C (stereo not given)	11	-2	41	-27	-5	57*
COc1ccccc1CNc1ncnc2c1cnn2-c1ccccc1	-16	-7	-17	-160	-108	16
COc1ccc2c(c1)-c1c(ssc1=S)C(C)(C)N2C(=O)CSC1=NCCS1	21	3	45	21	23	44
COc1ccc(N(CC(=O)Nc2ccc3c(c2)OCCO3)S(=O)(=O)c2c(C)noc2C)cc1	8	-2	3	16	-14	65*
O=C(c1noc2c1CCCC2)N1CCCC(N2CCN(c3ccccc3F)CC2)C1 (stereo not given)	2	16	-4	1	-7	4
